This is a sample that favours compounds with a hit; in the whole collection about 3.2% have one here.
TROY signal inh: inhibitors of TROY-dependent NF-kB signaling; Q293 LMP1-TROYcd NF-kB luciferase reporter, 4 h; inhibition, % at 10 µM; actives 0.98% (n = 360,000); AID 1347056;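 active means compounds whose plate-normalised and pattern-corrected inhibition of the luciferase reporter signal at the single screening dose is 50% or more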
LGR2 inh: blocks bursicon-induced cAMP signaling via Drosophila LGR2; actives 0.35% (n = 380,000); inhibition, % at 9.99 µM; HEK293 LGR2, CRE-luciferase, bursicon-stimulated, 4 h;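 active means drop in luminescence signal, shown as inhibition above about 50% in the replicate tests, limit read from the data, passing the limit was not always enough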;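 further: agonist challenge used bursicon conditioned medium at about half maximal strength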
EWS-Fli block: blocks EWS/Fli oncoprotein-driven transcription | A673 NR0B1-luciferase reporter, viability-normalised | inhibition, % at 12.6 µM | actives 0.67% (n = 350,000) | AID 651661;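 active means mean inhibition of at least 50% after viability correction, with every replicate also passing that limit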;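 further: firefly luciferase signal divided by Alamar Blue viability fluorescence both relative to DMSO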
PAX8 reporter: inhibitors of PAX8 transcriptional activity in RMG-I cells; RMG-I TPO-luciferase reporter, SteadyGlo, 24 h; inhibition, % at 12.6 µM; actives 1.2% (n = 360,000); AID 652154;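 active means mean replicate inhibition at least 60% with every replicate also reaching 60%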;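 further: luciferase light reporting Pax8 driven TPO promoter activity; plate controls were median of neutral control wells for no effect and mitoxantrone controls for full effect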
TWEAK Fn14 block: blocks TWEAK-Fn14 interaction in a reporter cell assay; inhibition, % at 10 µM; AID 1159606; TWEAK-stimulated Fn14 reporter cells, luciferase luminescence, 8 h; actives 2% (n = 360,000); in the data active means inhibition above about 50%
LMP1 NFkB inh: Epstein-Barr LMP1 NF-kappaB reporter inhibition; LMP1-induced NF-kappaB luciferase reporter cells, luminescence; inhibition, % at 12.5 µM; actives 0.69% (n = 350,000); AID 504558; in the data active means inhibition above about 41%;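 further: 0% = neutral control wells and 100% = reference inhibitor control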
Numbers without * were called inactive.

How did Cc1cc(N2CCN(C)CC2)nc2ccc(NC(=S)NCCC(C)C)cc12 do in these assays?
TROY signal inh: 54*; LGR2 inh: 2; EWS-Fli block: 6; PAX8 reporter: 24; TWEAK Fn14 block: 25; LMP1 NFkB inh: 4

What do the screens show for `CCOC(=O)c1csc(NC(=O)c2cc3ccccc3o2)n1`?
TROY signal inh: -31; LGR2 inh: -54; EWS-Fli block: 59*; PAX8 reporter: -45; TWEAK Fn14 block: 1; LMP1 NFkB inh: -15

How did O=C(NCCc1ccc(Cl)cc1)c1ccc2c(c1)OCCO2 do in these assays?
TROY signal inh: 0; LGR2 inh: 58*; EWS-Fli block: -6; PAX8 reporter: -105; TWEAK Fn14 block: 54*; LMP1 NFkB inh: 6

What do the screens show for `O=C(c1cccc(F)c1)N1CC2(C1)[C@@H](c1ccccc1)[C@@H](CO)N2C(=O)C1CCCCC1`?
LGR2 inh: 4; EWS-Fli block: -4; PAX8 reporter: 2

How did CCCCCCCC/C=C\CCCCCCCC(=O)O do in these assays?
TROY signal inh: 7; EWS-Fli block: -3; PAX8 reporter: -13; TWEAK Fn14 block: -11; LMP1 NFkB inh: 6

What do the screens show for `COc1cccc(S(=O)(=O)Nc2ccc3c(c2)OC[C@@H](C)N(C(=O)Cc2cccnc2)C[C@H](C)[C@H](OC)CN(C)C3=O)c1`?
LGR2 inh: 13; EWS-Fli block: -1; PAX8 reporter: -9

How did CS(=O)(=O)Nc1ccc2c(c1)[C@@H]1C[C@H](CC(=O)N3CCOCC3)O[C@H](CO)[C@@H]1O2 do in these assays?
LGR2 inh: 8; EWS-Fli block: 5

How did Cn1c(=N)n(CC(=O)c2ccc(Cl)c(Cl)c2)c2ccccc21 do in these assays?
TROY signal inh: 20; LGR2 inh: 23; EWS-Fli block: 73*; PAX8 reporter: 57; TWEAK Fn14 block: 85*; LMP1 NFkB inh: -1

How did COc1cc(CN2CC3(CCN(C(=O)CN4CCOCC4)CC3)c3c(n(C)c4cc(OC)ccc34)[C@@H]2CO)cc(OC)c1 do in these assays?
LGR2 inh: -17; EWS-Fli block: -1

How did O=C(Nc1ccc(N2CCN(C(=O)c3ccc(Cl)cc3)CC2)cc1)c1ccc([N+](=O)[O-])o1 do in these assays?
TROY signal inh: 7; LGR2 inh: 46; EWS-Fli block: 67*; PAX8 reporter: 49; TWEAK Fn14 block: 33; LMP1 NFkB inh: -69

How did CN(C)C(=O)[C@H]1[C@H](CO)[C@H]2Cn3c(cccc3=O)[C@H]2N1CC1CCCCC1 do in these assays?
LGR2 inh: -4; EWS-Fli block: 22

Results for Cc1cccc(NC(=O)N2CCCc3ccccc32)c1C ?
TROY signal inh: 75*; LGR2 inh: 14; EWS-Fli block: -11; PAX8 reporter: -38; TWEAK Fn14 block: 51*; LMP1 NFkB inh: 13

How did O=C(O)c1ccc(N/N=C/c2ccc(-c3ccccc3)cc2)cc1 do in these assays?
TROY signal inh: -45; LGR2 inh: -5; EWS-Fli block: -49; PAX8 reporter: -59; TWEAK Fn14 block: 9; LMP1 NFkB inh: -104

What do the screens show for `O=C(Nc1ccc2c(c1)OCO2)N[C@H]1CC[C@@H](CC(=O)N2CCN(c3ccccc3)CC2)O[C@@H]1CO`?
LGR2 inh: -11; EWS-Fli block: -5; PAX8 reporter: 13

How did O=C(COc1cccc(C(F)(F)F)c1)NNC(=O)c1ccc(=O)[nH]c1 do in these assays?
TROY signal inh: -5; LGR2 inh: -7; EWS-Fli block: -2; PAX8 reporter: 15; TWEAK Fn14 block: -5; LMP1 NFkB inh: 72*

What do the screens show for `CCCOc1ccc(/C=N/NC(=S)Nc2ccccc2[N+](=O)[O-])c(O)c1`?
LGR2 inh: 83*; PAX8 reporter: 94*

How did CC1(C)Cc2c(ccc3ccccc23)/C(=C/C(=O)N2CCCCC2)N1 do in these assays?
TROY signal inh: -3; LGR2 inh: -12; TWEAK Fn14 block: 12; LMP1 NFkB inh: 58*

Results for C[C@H]1CN([C@@H](C)CO)C(=O)Cc2cc(NC(=O)Nc3ccc(C(F)(F)F)cc3)ccc2O[C@H]1CN(C)C(=O)Nc1ccc(C(F)(F)F)cc1 ?
LGR2 inh: 13; EWS-Fli block: 16; PAX8 reporter: 86*

How did O=C(CCl)Nc1nc(-c2ccco2)c(-c2ccco2)s1 do in these assays?
TROY signal inh: -12; EWS-Fli block: 8; PAX8 reporter: -15; TWEAK Fn14 block: 12; LMP1 NFkB inh: -24

How did O=c1c2ccccc2cnn1-c1ccc(Br)cc1 do in these assays?
TROY signal inh: -66; TWEAK Fn14 block: 35; LMP1 NFkB inh: -26

How did Cc1cccc(-n2ncc3c(N(C)C4CCCCC4)ncnc32)c1 do in these assays?
TROY signal inh: 88*; LGR2 inh: 88*; EWS-Fli block: 73*; PAX8 reporter: 47; TWEAK Fn14 block: 102*; LMP1 NFkB inh: 37

Results for COc1ccc(-c2ccc3n(c2=O)C[C@@H]2[C@@H](CO)[C@H](C(=O)NC4Cc5ccccc5C4)N[C@H]32)cc1 ?
LGR2 inh: 6; EWS-Fli block: -5; PAX8 reporter: 66*

How did COc1cccc(C(=O)COc2cccc(NC(=O)c3cccc([N+](=O)[O-])c3)c2)c1 do in these assays?
TWEAK Fn14 block: 64*; LMP1 NFkB inh: 26

What do the screens show for `Cc1ccnc(NC(=O)c2sc3ccccc3c2Cl)c1`?
TROY signal inh: 54*; LGR2 inh: 87*; PAX8 reporter: -159; TWEAK Fn14 block: 75*; LMP1 NFkB inh: 61*

What do the screens show for `Cc1ccc(OCC(=O)c2c(O)c3ccccc3oc2=O)cc1C`?
TROY signal inh: 62*; TWEAK Fn14 block: 7; LMP1 NFkB inh: -3

Results for CN1C(=O)c2cc(NS(=O)(=O)c3ccc(Cl)cc3)ccc2OC[C@H]2O[C@@H](CC(=O)N3CCc4ccccc4C3)CC[C@@H]21 ?
LGR2 inh: 11; EWS-Fli block: 19; PAX8 reporter: 74*

How did O=C(O)c1cccc(-n2c(O)c(C=C3N=c4ccccc4=N3)sc2=S)c1 do in these assays?
TROY signal inh: -28; LGR2 inh: -4; EWS-Fli block: 20; PAX8 reporter: 17; TWEAK Fn14 block: -10; LMP1 NFkB inh: -4

How did O=S1(=O)Nc2c(ccc3cccnc23)-c2ccccc21 do in these assays?
TROY signal inh: 71*; TWEAK Fn14 block: 105*; LMP1 NFkB inh: 7

Assay outcomes as filed in PubChem.
